# Source: PubChem
# KDM5B inhibitor – blocks human KDM5B histone demethylase activity | KDM5B demethylase, FDH-coupled NADH fluorescence (FDH is formaldehyde dehydrogenase) | Potency, µM (doses to about 57.7 µM), usual class: inhibitors | hit rate 2.6% among 220,000 | AID 1347165; active = well fitted inhibition curve with a large enough effect; also: 0% is about no effect; nearly all actives have a fitted effect of over 70% in size
#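 Coupled FDH/NAD⁺ fluorescence readout. KDM5BΔAP 200 nM final; compound titration, 10 min RT preincubation; substrate mix 12.5 µM H3K4me3, 25 µM 2-OG, 50 µM Fe(II), 100 µM ascorbate, 0.25 mM NAD⁺, 0.25 U/mL FDH; ΔRFU over 30 min.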
# An asterisk follows results filed as active; i = inactive. The sample as a whole holds a higher share of hits than the screen did. Potency is read from the fitted curve at half-maximal effect.
SMILES,KDM5B inhibitor
C[C@]1(CO)[C@H]2Cc3sc(NC(=O)c4ccc(F)cc4)nc3[C@@H](CC(=O)NC3CC3)[C@]2(C)CC[C@H]1O,i
Cc1nc2cc(F)ccc2cc1C(=O)N1CCN(S(=O)(=O)c2ccc(C#N)cc2)CC1,i
Cc1ccc2nc(SCC(=O)Nc3sc4c(c3C#N)CCC4)[nH]c2c1,i
COC(=O)c1cnc(Nc2cccc(C(F)(F)F)c2)c([N+](=O)[O-])c1,i
NC1(C(=O)O)Cc2ccccc2C1,i
O=C(NCC1Cn2cccc2C(=O)N1Cc1ccccc1)c1cccc2nccnc12 (stereo not drawn),i
COc1cc(OC)cc(C(=O)NCC2CCCN(C/C=C/c3ccccc3OC)C2)c1 (stereo not drawn),i
COCCn1c(=O)c2c(nc(-n3nc(C)cc3C)n2CC(C)C)n(C)c1=O,i
C=CCCC(CN1CCCOCC1)Oc1nccc(N(C)CC)n1 (stereo not drawn),i
CCCCn1nnnc1CN1CCCC1c1ccc2c(c1)OCCO2 (stereo not drawn),i
S=C(NCCC1=CCCCC1)Nc1ccc(Br)cc1,i
O=C1c2c(nc(CNCc3cccnc3)n2Cc2ccccc2)NCCN1Cc1cccc(Cl)c1,i
COc1cc(F)ccc1-c1ccnc2nc(CC(C)C)nn12,28µM*
Cc1noc2ncnc(N3CCCC(C(=O)NC(C)C)C3)c12 (stereo not drawn),i
O=C(Cn1ccc2c(Br)cccc21)Nc1nccs1,i
CC(NC(=O)CC(C)(C(=O)O)c1ccccc1)c1ccc(F)c(F)c1 (stereo not drawn),i
O=C(CCC1CCCN(c2ncccn2)C1)N1CCN(c2ccccn2)CC1 (stereo not drawn),i
CC(C)(C(=O)Nc1cccc(OCCS(C)(=O)=O)c1)c1ccccc1,i
Cc1ccc(/C=N/NC(=O)C2C(C=C(Cl)Cl)C2(C)C)cc1 (stereo not drawn),i
COCCNc1ncc(-c2cccc(N[S+](C)(=O)[O-])c2)c2c1OCC2,35µM*
CNC(=O)CCn1ncc2cc(OCc3ccccc3-c3cncc(OC)c3)ccc21,i
Cc1nccc(-c2ccccc2)c1C(=O)N1CCCC[C@H](N(C)C)C1,i
CC(C)(C)NC(=O)CN1CCN(C(=O)c2cc3cc(F)ccc3[nH]2)CC1,i
O=C(NCCc1ccc(Cl)cc1)c1nc(-c2ccsc2)c2ccccn12,22µM*
Cc1cc(-c2cnc3n[nH]c(-c4ccc5c(c4)OCO5)c3n2)ccn1,i
SMILES,KDM5B inhibitor
Cc1cc(C(=O)NCC2CC2)c2c(C3CCNC3)noc2n1 (stereo not drawn),i
COCCN1CCCCCC(O)c2cc(C(=O)NCCc3ccccc3)ccc21 (stereo not drawn),i
CC(C)NC(=O)C[C@@H]1c2nc(NC(=O)c3ccc(F)cc3)sc2C[C@@H]2[C@](C)(CO)[C@H](O)CC[C@]21C,i
CCc1ccc(N2CC(c3noc(-c4ccc5ncccc5c4)n3)CC2=O)cc1 (stereo not drawn),32µM*
NCC1Cn2cccc2CN1Cc1ccccc1 (stereo not drawn),16µM*
CN(c1ccccc1)S(=O)(=O)c1ccc(Cl)c(C(=O)OCn2nnc3ccccc3c2=O)c1,i
COc1ccc(C2(C(=O)N3CCC(F)CC3)CCOCC2)cc1,i
CCOc1ccc2c(c1)c(C(C)=O)c(C)n2-c1ccc(OC)cc1,i
Cc1noc(C)c1-c1cc2cc(CN(C)C)oc2c(NC(C)C)n1,i
O=C(NCc1ccc2c(c1)OCO2)C1CCN(c2cc(C(F)(F)F)ncn2)CC1,i
Cc1nnc(NC(=O)C2CC(c3ccccc3)=NO2)s1 (stereo not drawn),i
O=C(c1ccccc1Oc1ccccc1)N1CCC(c2nc3ccccc3o2)CC1,i
Cc1[nH]c2ccccc2c1C(=O)C(=O)NCCNC(=O)C1CCCC1,i
CC(C)Cc1nc2nccc(-c3ccco3)n2n1,25µM*
CCOc1nc(-c2ccc(C)cc2)ccc1-c1noc(-c2ccccc2F)n1,i
O=C1Nc2ccccc2CC12CCCCN2Cc1ccc(OC(F)(F)F)cc1 (stereo not drawn),i
CC(C)NC(=O)c1sc2ncccc2c1-n1cccc1,i
COC(=O)C1(NC(=O)c2ccc3c(c2)OCCCO3)CCCCC1,i
Nc1ccccc1C12CC3CC(CC(C3)C1)C2,i
CCOC(=O)c1cnc2ccc(C)cc2c1Nc1ccccc1OCC,i
Cn1ccc(NC(=O)c2cnc3c(c2)N([S+](=O)([O-])c2cccnc2)CCC3)n1,i
CCOC(=O)C(C)NC(=O)CNC(=O)c1cc(C)cc(C)c1 (stereo not drawn),i
CN(Cc1cccn1C)C(=O)c1ccc(F)cc1,i
CC(C)(C)NC(NC(=O)c1ccc(C(C)(C)C)cc1)C(Cl)(Cl)Cl (stereo not drawn),i
OC(C#CCN1CCC(c2ccccc2)C1)(c1ccccc1)C1CCCCC1 (stereo not drawn),i
SMILES,KDM5B inhibitor
O=C(NCc1ccc(Cl)nc1)c1ccc2cncn2c1,35µM*
CC(C)C[C@H](NC(=O)NCC(c1ccccc1)c1ccccc1)C(=O)O,i
CC(NC(=O)CCNC(=O)c1ccc(F)cc1Cl)c1ccc(Cl)c(Cl)c1 (stereo not drawn),i
O=C(NC1CCN(c2cc(-c3cccs3)[nH]n2)CC1)c1cccc(F)c1,i
CC(C)CNC(=O)c1ccc2c(c1)C1(CCN(C)C1)CN2CC1CC1 (stereo not drawn),35µM*
O=C1COc2ccc(-c3ccc4c(c3)OCO4)nc2CN1Cc1ccc(F)cc1,35µM*
Cc1ccc2c(Cn3nnc(-c4ccc(F)cc4)n3)cc(=O)oc2c1C,i
CC(=O)Nc1ccc(C(=O)NC2CCN(c3cc(-c4ccccc4)[nH]n3)CC2)cc1,i
Cc1ccccc1-c1cc(C(=O)NCc2cccnc2)c2c(c1)N(C)CCO2,35µM*
COc1cccc(C(=O)NCCn2ccn3nc(-c4ccc(C)c(C)c4)cc3c2=O)c1,i
Cc1ccc(S(=O)(=O)NCCc2cccc3cccnc23)cc1,i
Cc1cccc(-n2nnnc2C(C)(C)NC2CCCCC2)c1,i
CNS(=O)(=O)Cc1ccccc1CNC(=O)c1cc(Br)ccc1Cl,i
CN(C)CCNC(=O)c1ccc2c(=O)n3c(nc2c1)CCCCC3,i
COCCNc1ncc(-c2cccc(OC)c2)c2c1OCC2,35µM*
CCOC(=O)Oc1ccc2c(=O)c(Oc3cccc(C)c3)c(C(F)(F)F)oc2c1,i
Cc1noc(C)c1-c1cc2c(cc(-c3ccccc3)n2C)c(N2CCOCC2)n1,22µM*
CC1(COCC2CC2)COc2ccc(C(=O)N3CCOCC3c3cccc(F)c3)cc2N1 (stereo not drawn),35µM*
CCOC(=O)c1cc(NC(=O)OC)cc(C(=O)OCC)c1,i
Cc1ccccc1Cn1nc(C)c(NC(=O)NC2CCCC2)c1C,i
CC(NC(=O)C1CCC1)C(=O)N1CCN(c2ccccn2)CC1 (stereo not drawn),22µM*
COCCCNC(=O)CN(C)C(=O)CCc1ncc(-c2ccccc2)o1,i
COCCNC(=O)c1ccc(OC2CCN(C(=O)[C@@H](C)N)CC2)c(Cl)c1,i
